Screening data (PubChem)
Shown is part of a subset that was picked to be rich in hits.
TbREL1 primary: TbREL1 RNA ligase inhibitors, primary screen, biochemical, FRET fluorescence. 0.49% of 89,000 active. RNA-editing ligase 1, mitochondrial (Trypanosoma brucei brucei), P86926. TbREL1 RNA ligation. inhibition, % at 9.66 µM;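 active = inhibition above the mean inhibition across all screened compounds plus 3 SD, cut at about 11% in these data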;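 note: 0% = plate median of test wells and 100% = NSC42067 control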
Target sequence (P86926 whole entry, looked up): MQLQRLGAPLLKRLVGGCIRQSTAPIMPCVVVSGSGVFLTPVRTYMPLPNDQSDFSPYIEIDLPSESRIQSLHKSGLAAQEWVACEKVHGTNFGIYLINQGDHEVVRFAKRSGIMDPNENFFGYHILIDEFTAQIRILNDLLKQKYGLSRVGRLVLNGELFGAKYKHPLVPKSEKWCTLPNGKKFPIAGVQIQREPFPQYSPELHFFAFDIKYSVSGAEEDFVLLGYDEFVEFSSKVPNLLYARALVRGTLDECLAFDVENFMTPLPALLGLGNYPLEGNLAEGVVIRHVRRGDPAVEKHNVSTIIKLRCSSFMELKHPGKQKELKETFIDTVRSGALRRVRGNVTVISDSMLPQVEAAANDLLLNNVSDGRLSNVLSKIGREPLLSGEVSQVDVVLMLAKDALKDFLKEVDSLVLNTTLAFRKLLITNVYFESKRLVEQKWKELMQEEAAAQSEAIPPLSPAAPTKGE
TbREL1 conf: TbREL1 RNA ligase inhibitors, confirmation, biochemical, FRET fluorescence, triplicate; shares compounds with TbREL1 primary; TbREL1 RNA ligation; inhibition, % at 9.66 µM; 37% of 390 active; AID 1117282, 2014;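 active = mean inhibition across replicates above a set limit taken from the earlier primary screen, cut at about 11% in these data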;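 note: 0% = REL1 with substrate and DMSO and 100% = REL1 plus control inhibitor NSC42067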
An asterisk follows results filed as active.

SMILES | TbREL1 primary | others
Cc1ccc2nc(-c3ccc(NC(=O)CSc4nnc(-c5cccc(Cl)c5)n4Cc4ccco4)cc3)sc2c1 | 2
C[C@@H]1CN([C@@H](C)CN(C)C)C(=O)c2cc(NC(=O)Nc3ccccc3)ccc2O[C@@H](C)CCCCO[C@H]1CN(C)S(=O)(=O)c1ccc(F)cc1 | 2
COCCOC(=O)C1=C(C)N(Cc2ccccc2)C(=O)NC1c1cccc(OC)c1OC (stereo not given) | -1
O=C(c1ccc(-c2ccc([N+](=O)[O-])cc2)o1)N1CCCCCCC1 | -2
O=C(Nc1nnc(-c2cccnc2)s1)c1cnc2ccccc2c1 | -2
COC(=O)C1=C(C)N(Cc2ccccc2C(F)(F)F)C(=NCc2ccc(C(F)(F)F)cc2)NC1c1ccccc1 (stereo not given) | 16* | TbREL1 conf=18*
Cc1ccc(-n2nnnc2SCC(=O)c2c(N)n(C3CC3)c(=O)[nH]c2=O)cc1 | 1
O=C(c1cccs1)C1CCN(c2ncnc3sccc23)CC1 | 10
Cc1c(NC(=O)CN2CCN(c3ccccc3)CC2)c(=O)n(-c2ccccc2)n1C | 3
COc1ccc(-n2c(SCC(=O)Nc3ccccc3-c3ccccc3)nnc2-c2ccco2)cc1 | 4
COc1ccc(S[C@]2(C(=O)N3CCOCC3)CC(=O)N(c3ccsc3)[C@@H]2c2ccc(OC)cc2)cc1 | -4
O=C1CC(=O)N(Cc2cccs2)C(=O)N1 | 4
COCC(=O)N(Cc1ccccc1)c1ccccc1C(=O)Nc1cc(OC)ccc1OC | 0
O=C(NCc1cc(C(F)(F)F)ccc1Cl)c1cccc2c1C(=O)c1ccc(N3CCOCC3)cc1S2(=O)=O | 0
O=C(/C=C/c1cccnc1)c1ccc([N+](=O)[O-])cc1 | 11* | TbREL1 conf=11
N#CC1=C(N)n2c(s/c(=C\c3ccco3)c2=O)=C(C#N)C1c1ccco1 (stereo not given) | 27* | TbREL1 conf=8
O=C1C[C@@H](C(=O)Nc2ccc(Cl)cc2)[C@@H](c2ccccc2)O1 | -2
Cc1ccc(CNc2cnccn2)cc1 | 0
O=[N+]([O-])c1cc(-c2csc(NCCc3nc4cc(C(F)(F)F)ccc4n3CCCO)n2)ccc1Cl | 19* | TbREL1 conf=5
O=c1c2ccc(F)cc2nc2sc(Nc3ccc4c(c3)CCC4)nn12 | 2
O=C(Nc1ccc(Cl)cc1)N1CCN(Cc2nc3ccccc3c(=O)[nH]2)CC1 | 3
C[C@H]1[C@@H](OC(=O)NCc2cccc(C(F)(F)F)c2)CC[C@@]23CCCN2C(=O)CCC[C@@H]13 | -2
COc1ccccc1CNC1CCC12CCC(c1ccccc1)CC2 (stereo not given) | 9
COC(=O)c1ccc(Cn2ccc3ccc(-c4ccc5ccn(C(=O)c6ccccc6C)c5c4)cc32)cc1 | -1
CCC(C)NC(=O)C1CCN(S(=O)(=O)c2ccc3[nH]c(=O)oc3c2)CC1 (stereo not given) | 12* | TbREL1 conf=25*
SMILES | TbREL1 primary | others
CCOc1ccc2nc(NC(=O)c3cnccn3)sc2c1 | 2
COc1ccc2[nH]c3c(c2c1)CCN[C@]31C(=O)N(Cc2ccccc2)c2ccccc21 | -2
Cc1ccc(NC(=O)OCCN2CCN(Cc3ccccc3)CCC2=O)cc1C | 12* | TbREL1 conf=0
CNCC/C=C1/c2ccccc2CSc2ccccc21 | 5
O=C(c1ccc(Cl)c(Cl)c1)N1CCN(c2ccnc3cc(Cl)ccc23)CC1 | -6
COc1cc([N+](=O)[O-])cc2cc(C(=O)N3CCN=C3c3ccccc3)c(=O)oc12 | 11* | TbREL1 conf=3
CN(C)CCCN(C(=O)CCS(=O)(=O)c1ccccc1)c1nc2cc3c(cc2s1)OCO3 | 10
O=C(NCCO)[C@H](Cc1ccccc1)NC1(C(=O)NCCc2c[nH]c3ccccc23)CCCCC1 | -8
O=C(Nc1ccc(F)cc1)OCc1cn(Cc2ccc(Cl)cc2)nn1 | -2
COc1ccc2c(c1)CCCN2C(=O)C1CCCN(S(=O)(=O)c2ccc(C)c(C)c2)C1 (stereo not given) | 0
COC(=O)C1=C(C)N(Cc2ccc(Cl)cc2)C(=S)NC1c1ccc(Cl)cc1 (stereo not given) | -4
COc1ccc(N)cc1C#N | -2
O=C1CCC[C@H]2C[C@H](NCc3cccnc3)CC[C@]23CCCN13 | -1
O=C(CSc1nnc(COc2ccccc2)n1-c1ccccc1)Nc1ccc(S(=O)(=O)Nc2nccs2)cc1 | -6
O=C(NCc1ccc(F)c(F)c1)C1CCCN(c2nc3ccccc3o2)C1 (stereo not given) | 3
O=S(=O)(N[C@@H]1CCCC[C@H]1N1CCOCC1)c1ccc(Cl)cc1 | -2
Cc1ccccc1CN1CCCCC(NC(=O)c2ccccc2F)C1=O (stereo not given) | 2
COC(=O)C1=C(C)N(Cc2cccc(C(F)(F)F)c2)C(=NCC2CC2)NC1c1ccccc1C(F)(F)F (stereo not given) | 15* | TbREL1 conf=15*
Cn1cccc1CC(=O)NN=C/C=C\c1ccco1 | 67* | TbREL1 conf=2
CCCC[C@H]1C2CC(OC(=O)Nc3ccc(C#N)cc3)C(C2)[C@H]2CCCCN21 (stereo not given in full) | 11* | TbREL1 conf=4
CC(C)Oc1ccc(S(=O)(=O)N2CCCCCC2)c2ccccc12 | 4
O=C(NNc1cc(N2CCCC2)nc(N2CCCC2)n1)c1ccc([N+](=O)[O-])cc1 | -5
O=C1CCC[C@H]2C[C@H](NCc3cccs3)CC[C@]23CCCN13 | -3
Cc1cc(C(=O)N/N=C/c2ccc(O)c(O)c2O)c(C)n1-c1ccccc1 | 1
Oc1ccc(-c2cn3c(n2)SCC3)cc1O | 17* | TbREL1 conf=41*
SMILES | TbREL1 primary | others
Cc1nc2cc(C(F)(F)F)ccc2n1CCNc1nc(-c2ccc([N+](=O)[O-])c(Cl)c2)cs1 | 0
COC(=O)c1cnn2c(C)c(Cc3cccc(F)c3)c(C)nc12 | 16* | TbREL1 conf=2
C[C@H]1[C@@H](NC(=O)Cc2ccsc2)CC[C@@]23CCCN2C(=O)CCC[C@@H]13 | -2
COc1ccc(-c2cnc(N)n2CC2CCCO2)cc1 (stereo not given) | 0
CCCCC[C@H](C)N1C[C@H](COCc2ccccc2)Oc2cc(N3CC[C@H](N(C)C)C3)ccc2S1(=O)=O | 2
O=C(CCN1C(=O)S/C(=C/c2ccccc2)C1=O)Nc1ccc(O)c(C(=O)O)c1 | 14* | TbREL1 conf=15*
COc1ccc(-n2c(SCC(=O)NNC(=S)Nc3ccccc3)nc3ccccc3c2=O)cc1 | -5
COC(=O)C1=C(C)N(Cc2ccc(C(F)(F)F)cc2)C(=NCc2ccccc2C(F)(F)F)NC1c1ccc(Cl)cc1 (stereo not given) | 11* | TbREL1 conf=16*
Cc1ccc(C(=O)N2CCC(C(=O)c3ccc(Cl)cc3)CC2)cc1 | 0
N#C/C(=C/c1ccc(O)c(O)c1)C(=O)NCc1ccc(Cl)cc1 | 46* | TbREL1 conf=1
COc1ccc(C)c(NC(=O)[C@@H]2CCCN2S(=O)(=O)c2cccc3cccnc23)c1 | -2
